{
  "source": "PubChem BioAssay (NCI)",
  "key": {"[1]": {"assay": "NCI Yeast Anticancer Drug Screen. Data for the rad52 strain (AID 147);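 also: 0% = growth of vehicle-treated control cultures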", "details": "S. cerevisiae rad52 mutant growth inhibition, stronger effect = higher value", "outline": "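Vehicle-treated cultures served as the reference for growth inhibition of compound-exposed yeast bearing a DNA repair mutation.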"}, "[2]": {"assay": "NCI Yeast Anticancer Drug Screen. Data for the wt1 strain (AID 149);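 also: 0% = growth of vehicle-treated wt1 cultures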", "details": "S. cerevisiae wt1 strain (SPY 50644) growth inhibition, stronger effect = higher value", "outline": "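Readout: yeast growth inhibition, normalised to vehicle controls, in the wt1 strain exposed to test compounds.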"}, "[3]": {"assay": "NCI Yeast Anticancer Drug Screen. Data for the rad50EPP+ strain (AID 151);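 also: 0% = growth of vehicle-treated control cultures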", "details": "S. cerevisiae rad50 mutant strain, stronger effect = higher value", "outline": "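In this screen, rad50EPP+ yeast were exposed to compounds. Growth inhibition was scored against vehicle-treated controls.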"}, "[4]": {"assay": "NCI Yeast Anticancer Drug Screen. Data for the rad50 strain (AID 155);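 also: 0% = growth of vehicle-only cultures of the same strain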", "details": "S. cerevisiae rad50 strain growth inhibition, stronger effect = higher value", "outline": "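Compounds were tested on a yeast strain with an engineered DNA damage repair alteration; the reported value is growth inhibition normalised to vehicle treatment.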"}, "[5]": {"assay": "NCI Yeast Anticancer Drug Screen. Data for the mec2-1 strain (AID 157)", "details": "S. cerevisiae mec2-1 strain, stronger effect = higher value", "outline": "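Vehicle-treated cultures served as reference for growth inhibition of compound-exposed mec2-1 yeast.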"}, "[6]": {"assay": "NCI Yeast Anticancer Drug Screen. Data for the rad14 strain (AID 159);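 also: 0% = growth of vehicle-treated control cultures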", "details": "S. cerevisiae rad14 strain growth inhibition, stronger effect = higher value", "outline": "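Compound-treated yeast with a defined DNA-repair lesion; growth inhibition normalised to vehicle-treated cultures.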"}, "[7]": {"assay": "NCI Yeast Anticancer Drug Screen. Data for the sgs1 mgt1 strain (AID 161);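 also: 0% = growth of cultures given vehicle only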", "details": "S. cerevisiae sgs1 mgt1 strain, stronger effect = higher value", "outline": "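Test agents were incubated with a DNA-repair-mutant yeast strain. Growth was then read and compared against vehicle-treated controls.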"}, "[8]": {"assay": "NCI Yeast Anticancer Drug Screen. Data for the CLN2oe strain (AID 163);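 also: 0% = growth of vehicle-only control cultures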", "details": "S. cerevisiae CLN2oe strain, stronger effect = higher value", "outline": "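Inhibition relative to vehicle-treated yeast is reported. Cells: strain with genetic alteration in cell-cycle control, grown with compound.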"}, "[9]": {"assay": "NCI Yeast Anticancer Drug Screen. Data for the cln2 rad14 strain (AID 165);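 also: 0% = growth equal to vehicle treated cultures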", "details": "S. cerevisiae cln2 rad14 strain, stronger effect = higher value", "outline": "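Each compound was tested on cln2 rad14 yeast. Inhibition of growth was calculated against vehicle-exposed controls.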"}, "[10]": {"assay": "NCI Yeast Anticancer Drug Screen. Data for the bub3 strain (AID 167)", "details": "S. cerevisiae bub3 mutant strain, stronger effect = higher value", "outline": "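Growth of a checkpoint-deficient yeast mutant is measured after compound exposure. Values represent inhibition relative to vehicle.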"}, "[11]": {"assay": "NCI Yeast Anticancer Drug Screen. Data for the wt2 strain (AID 169);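 also: 0% = growth of vehicle-treated yeast cultures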", "details": "S. cerevisiae wt2 strain growth inhibition, stronger effect = higher value", "outline": "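Inhibition of yeast growth was determined after compound treatment, normalised to controls receiving only vehicle.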"}, "[12]": {"assay": "NCI Yeast Anticancer Drug Screen. Data for the mlh1 strain (AID 171);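 also: 0% = growth of vehicle-treated control cultures of the same strain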", "details": "S. cerevisiae mlh1 strain growth inhibition, stronger effect = higher value", "outline": "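Vehicle-normalised growth inhibition of a repair- or checkpoint-altered yeast strain following compound treatment.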"}, "[13]": {"assay": "NCI Yeast Anticancer Drug Screen. Data for the sgs1 strain (AID 173);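 also: 0% = growth of vehicle-only control cultures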", "details": "S. cerevisiae sgs1 mutant, stronger effect = higher value", "outline": "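Screen format: yeast with repair or checkpoint alterations, compound exposure, growth read relative to vehicle.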"}, "[14]": {"assay": "NCI Yeast Anticancer Drug Screen. Data for the rad18 strain (AID 177)", "details": "S. cerevisiae rad18 mutant growth inhibition, stronger effect = higher value", "outline": "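Test articles were incubated with altered yeast defective in DNA damage repair. Results are given as inhibition of growth versus vehicle.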"}, "[15]": {"details": "at 5.0 µM (retest, dose inferred, filed as 0.5)"}, "[16]": {"details": "at 50.0 µM (retest, dose inferred, filed as 5.0)"}},
  "note": "About 79,000 compounds went through this panel and 15% of them were active in at least one assay; those are over-represented in the sample as a whole. Values without a mark were called inactive. Calls of active or inactive are those of the source. Rule as the data show it: active = growth inhibition above about 70%; inactive = the rest.",
  "data": [
    {"smiles": "CCCCCNC(=O)c1c(O)[nH]c(=S)[nH]c1=O", "values": [
      {"measurement": "growth inhibition", "setting": "[1]; at 1.2 µM", "value": -6, "unit": "%"},
      {"measurement": "growth inhibition", "setting": "[1]; at 3.7 µM", "value": -15, "unit": "%"},
      {"measurement": "growth inhibition", "setting": "[1]; at 11.0 µM", "value": 23, "unit": "%"},
      {"measurement": "growth inhibition", "setting": "[1]; at 33.0 µM", "value": "89% (active)"},
      {"measurement": "growth inhibition", "setting": "[1]; at 100.0 µM", "value": "94% (active)"},
      {"measurement": "growth inhibition", "setting": "[2]; at 1.2 µM", "value": -3, "unit": "%"},
      {"measurement": "growth inhibition", "setting": "[2]; at 3.7 µM", "value": 9, "unit": "%"},
      {"measurement": "growth inhibition", "setting": "[2]; at 11.0 µM", "value": 15, "unit": "%"},
      {"measurement": "growth inhibition", "setting": "[2]; at 33.0 µM", "value": 68, "unit": "%"},
      {"measurement": "growth inhibition", "setting": "[2]; at 100.0 µM", "value": "88% (active)"},
      {"measurement": "growth inhibition", "setting": "[3]; at 1.2 µM", "value": -25, "unit": "%"},
      {"measurement": "growth inhibition", "setting": "[3]; at 3.7 µM", "value": -23, "unit": "%"},
      {"measurement": "growth inhibition", "setting": "[3]; at 11.0 µM", "value": -16, "unit": "%"},
      {"measurement": "growth inhibition", "setting": "[3]; at 33.0 µM", "value": 30, "unit": "%"},
      {"measurement": "growth inhibition", "setting": "[3]; at 100.0 µM", "value": "78% (active)"},
      {"measurement": "growth inhibition", "setting": "[4]; at 1.2 µM", "value": 5, "unit": "%"},
      {"measurement": "growth inhibition", "setting": "[4]; at 3.7 µM", "value": 14, "unit": "%"},
      {"measurement": "growth inhibition", "setting": "[4]; [15]", "value": 61, "unit": "%"},
      {"measurement": "growth inhibition", "setting": "[4]; at 11.0 µM", "value": 64, "unit": "%"},
      {"measurement": "growth inhibition", "setting": "[4]; at 33.0 µM", "value": "95% (active)"},
      {"measurement": "growth inhibition", "setting": "[4]; [16]", "value": "93% (active)"},
      {"measurement": "growth inhibition", "setting": "[4]; at 50.0 µM", "value": "88.1% (active)"},
      {"measurement": "growth inhibition", "setting": "[4]; at 100.0 µM", "value": "96% (active)"},
      {"measurement": "growth inhibition", "setting": "[5]; at 1.2 µM", "value": -14, "unit": "%"},
      {"measurement": "growth inhibition", "setting": "[5]; at 3.7 µM", "value": -5, "unit": "%"},
      {"measurement": "growth inhibition", "setting": "[5]; [15]", "value": 8, "unit": "%"},
      {"measurement": "growth inhibition", "setting": "[5]; at 11.0 µM", "value": 25, "unit": "%"},
      {"measurement": "growth inhibition", "setting": "[5]; at 33.0 µM", "value": "87% (active)"},
      {"measurement": "growth inhibition", "setting": "[5]; [16]", "value": "92% (active)"},
      {"measurement": "growth inhibition", "setting": "[5]; at 50.0 µM", "value": "87.7% (active)"},
      {"measurement": "growth inhibition", "setting": "[5]; at 100.0 µM", "value": "92% (active)"},
      {"measurement": "growth inhibition", "setting": "[6]; at 1.2 µM", "value": 16, "unit": "%"},
      {"measurement": "growth inhibition", "setting": "[6]; at 3.7 µM", "value": 64, "unit": "%"},
      {"measurement": "growth inhibition", "setting": "[6]; at 11.0 µM", "value": "91% (active)"},
      {"measurement": "growth inhibition", "setting": "[6]; at 33.0 µM", "value": "96% (active)"},
      {"measurement": "growth inhibition", "setting": "[6]; at 100.0 µM", "value": "96% (active)"},
      {"measurement": "growth inhibition", "setting": "[7]; [15]", "value": 26, "unit": "%"},
      {"measurement": "growth inhibition", "setting": "[7]; [16]", "value": "87% (active)"},
      {"measurement": "growth inhibition", "setting": "[7]; at 50.0 µM", "value": "92.2% (active)"},
      {"measurement": "growth inhibition", "setting": "[8]; at 1.2 µM", "value": 4, "unit": "%"},
      {"measurement": "growth inhibition", "setting": "[8]; at 3.7 µM", "value": -7, "unit": "%"},
      {"measurement": "growth inhibition", "setting": "[8]; at 11.0 µM", "value": 2, "unit": "%"},
      {"measurement": "growth inhibition", "setting": "[8]; at 33.0 µM", "value": 53, "unit": "%"},
      {"measurement": "growth inhibition", "setting": "[8]; at 100.0 µM", "value": "83% (active)"},
      {"measurement": "growth inhibition", "setting": "[9]; [15]", "value": 6, "unit": "%"},
      {"measurement": "growth inhibition", "setting": "[9]; [16]", "value": 60, "unit": "%"},
      {"measurement": "growth inhibition", "setting": "[9]; at 50.0 µM", "value": 61.3, "unit": "%"},
      {"measurement": "growth inhibition", "setting": "[10]; at 1.2 µM", "value": -17, "unit": "%"},
      {"measurement": "growth inhibition", "setting": "[10]; at 3.7 µM", "value": -1, "unit": "%"},
      {"measurement": "growth inhibition", "setting": "[10]; [15]", "value": 65, "unit": "%"},
      {"measurement": "growth inhibition", "setting": "[10]; at 11.0 µM", "value": 65, "unit": "%"},
      {"measurement": "growth inhibition", "setting": "[10]; at 33.0 µM", "value": "87% (active)"},
      {"measurement": "growth inhibition", "setting": "[10]; [16]", "value": "94% (active)"},
      {"measurement": "growth inhibition", "setting": "[10]; at 50.0 µM", "value": "88.6% (active)"},
      {"measurement": "growth inhibition", "setting": "[10]; at 100.0 µM", "value": "93% (active)"},
      {"measurement": "growth inhibition", "setting": "[11]; at 1.2 µM", "value": -32, "unit": "%"},
      {"measurement": "growth inhibition", "setting": "[11]; at 3.7 µM", "value": -1, "unit": "%"},
      {"measurement": "growth inhibition", "setting": "[11]; at 11.0 µM", "value": 56, "unit": "%"},
      {"measurement": "growth inhibition", "setting": "[11]; at 33.0 µM", "value": "91% (active)"},
      {"measurement": "growth inhibition", "setting": "[11]; at 100.0 µM", "value": "94% (active)"},
      {"measurement": "growth inhibition", "setting": "[12]; at 1.2 µM", "value": 13, "unit": "%"},
      {"measurement": "growth inhibition", "setting": "[12]; at 3.7 µM", "value": 46, "unit": "%"},
      {"measurement": "growth inhibition", "setting": "[12]; at 11.0 µM", "value": "90% (active)"},
      {"measurement": "growth inhibition", "setting": "[12]; at 33.0 µM", "value": "96% (active)"},
      {"measurement": "growth inhibition", "setting": "[12]; at 100.0 µM", "value": "96% (active)"},
      {"measurement": "growth inhibition", "setting": "[13]; at 1.2 µM", "value": -10, "unit": "%"},
      {"measurement": "growth inhibition", "setting": "[13]; at 3.7 µM", "value": 0, "unit": "%"},
      {"measurement": "growth inhibition", "setting": "[13]; at 11.0 µM", "value": "79% (active)"},
      {"measurement": "growth inhibition", "setting": "[13]; at 33.0 µM", "value": "94% (active)"},
      {"measurement": "growth inhibition", "setting": "[13]; at 100.0 µM", "value": "96% (active)"},
      {"measurement": "growth inhibition", "setting": "[14]; at 1.2 µM", "value": -12, "unit": "%"},
      {"measurement": "growth inhibition", "setting": "[14]; at 3.7 µM", "value": 2, "unit": "%"},
      {"measurement": "growth inhibition", "setting": "[14]; at 11.0 µM", "value": 45, "unit": "%"},
      {"measurement": "growth inhibition", "setting": "[14]; at 33.0 µM", "value": "86% (active)"},
      {"measurement": "growth inhibition", "setting": "[14]; at 100.0 µM", "value": "94% (active)"}
    ]}
  ]
}
